About 1,400 (4.5%) of roughly 31,000 sequences were called active.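 How the source made its calls: active means median seed-adjusted z-score above 1 or below -1; inactive means the rest.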 This excerpt belongs to a sample that is enriched for actives.
Experiment: Novel Modifiers of Survival Motor Neuron (SMN) Protein: Gene Identification via Genome-wide siRNA Screen;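 further: luminescence tracks full-length SMN protein made from the SMN2 reporter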
Conditions: HEK293T SMN2-luciferase reporter, siRNA knockdown, 72 h; actives lie on both sides
In short: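 siRNA screen, 10418 genes ×3 siRNAs; 1 pmol/well, lipid reverse transfection into HEK293T SMN2-luc reporter line. 72 h, 37 °C, 5% CO2; ONE-Glo readout. Data: neg-ctrl normalized, log10, MAD; hit = MAD >1.0 or < -1.0.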
For AGAUGAGCCUAUACAGCGATT against TRIM9, the median seed-adjusted z-score was -0.437 (inactive).
In the case of GCAUUUCGCCUGACCAUUATT against SENP1, the median seed-adjusted z-score is reported as 0.625 (inactive).
With GGUCUAAAGGUGGAGAUAATT against EIF2C2 the median seed-adjusted z-score was -0.183 (inactive).
For CGAUGCUUGUCAGUCCCAATT against NOTCH4, the median seed-adjusted z-score was -0.384 (inactive).
In the case of AGAGGCUGCGGUUCAAAGATT against PTP4A3, the median seed-adjusted z-score is reported as 0.354 (inactive).
For GGAGAUUCAUUCUAACCAUTT against ADAMTS19, the median seed-adjusted z-score was -0.39 (inactive).
For GGAACUGCUGCAUUAGAUATT against ITCH, the median seed-adjusted z-score was 0.199 (inactive).
For CGAUGGACAGUGUCUCUUATT against ALG6, the median seed-adjusted z-score was 0.106 (inactive).
With AGAUGAAUCUGGAAUCGGUTT against LCN1 the median seed-adjusted z-score was 0.0607 (inactive).
With GGUCAAUUCAGUGAAGAUATT against ARL8B the median seed-adjusted z-score was -0.477 (inactive).
For GCGCAUCUAUCAACCCAAUTT against MLNR, the median seed-adjusted z-score was -0.038 (inactive).
For CCAUGACAACUUUCACUGATT against AGFG2, the median seed-adjusted z-score was -0.289 (inactive).
With GAUGAUUACAUAUCAGAGATT against ZNF630 the median seed-adjusted z-score was -0.533 (inactive).
In the case of ACUACUUCCUGAACCGGGATT against CD2BP2, the median seed-adjusted z-score is reported as -0.455 (inactive).
In the case of GGGUUGUUUCAAUCUAACATT against HDAC2, the median seed-adjusted z-score is reported as -1.27 (active).
With GGAUUCAUGAGUCUAUAUATT against SLC25A27 the median seed-adjusted z-score was 0.0916 (inactive).
For CAUCUUUGCUAGUAAUCUATT against UBA7, the median seed-adjusted z-score was 2.41 (active).
In the case of CGAACUCCGCUUUUUCUUATT against FZD7, the median seed-adjusted z-score is reported as -0.159 (inactive).
With GCGUUAUCCUCACCUUCAATT against G6PD the median seed-adjusted z-score was 0.593 (inactive).
In the case of GCUCUAUGUCUACAUCAAUTT against DAXX, the median seed-adjusted z-score is reported as 0.349 (inactive).
For AGUUCCCUUUGUAACCAUATT against ZNF669, the median seed-adjusted z-score was 0.175 (inactive).
In the case of ACAGCCGCAUGAACAAGGATT against B3GNT7, the median seed-adjusted z-score is reported as -1.05 (active).
With GUGCCUAAGUCUUUAGUUUTT against IFI35 the median seed-adjusted z-score was 0.105 (inactive).
With GGAUACAAAGCACAUAACATT against UBE2D4 the median seed-adjusted z-score was 0.232 (inactive).
In the case of CAGUCGAACCUUUCCCAGATT against MSRA, the median seed-adjusted z-score is reported as -0.0316 (inactive).
In the case of GCAUAGAGGAGAUCUGUGATT against PROC, the median seed-adjusted z-score is reported as -0.228 (inactive).
With CCUCAACUAUCAGAACAAUTT against KLF10 the median seed-adjusted z-score was 0.616 (inactive).
With GUAUACCGAUUGAUAACCATT against BTAF1 the median seed-adjusted z-score was -1.19 (active).
For GACUCUGAAUGCUUGCUGUTT against MMS19, the median seed-adjusted z-score was 0.0142 (inactive).
With GGACAGAGCAAAAACUUCUTT against DYRK4 the median seed-adjusted z-score was -0.824 (inactive).
With CAGUGAAAAGUGACGCGGATT against DZIP1 the median seed-adjusted z-score was -0.138 (inactive).
In the case of CGUGCACUAUAUUGCAGUUTT against PRMT2, the median seed-adjusted z-score is reported as 0.0895 (inactive).
With CAUUGUCGUUGGUGCAGUATT against ADCY10 the median seed-adjusted z-score was -0.573 (inactive).
With GGACAAGACGCAAGAAGAATT against TEF the median seed-adjusted z-score was 0 (inactive).
In the case of UCUUCUCCCUGAUAAAGUATT against SLC6A13, the median seed-adjusted z-score is reported as 0.267 (inactive).
With GCUAUUAUCUAAGCACGAATT against ADAMTS20 the median seed-adjusted z-score was 1.44 (active).
For CUUUUGCCUGUAGCCCAUATT against GCS1, the median seed-adjusted z-score was 0.819 (inactive).
In the case of GAUCAGGACUUUAUGUUCATT against ZNF225, the median seed-adjusted z-score is reported as 0.0761 (inactive).
With CCCUGGUAGUCAAAAACGATT against PHKB the median seed-adjusted z-score was -0.142 (inactive).
With GUUCUUGUCUAAGACAUGATT against ZNF799 the median seed-adjusted z-score was -1.02 (active).
In the case of GCACGUACCGCUUCGAAAATT against SLC4A10, the median seed-adjusted z-score is reported as 0.026 (inactive).
For GGUUAUCAAUGACGAGCAATT against EP400, the median seed-adjusted z-score was 1.83 (active).
For CCAUAGAAUUCAAAAUCCUTT against BCL2L14, the median seed-adjusted z-score was -0.859 (inactive).
For GCACCUUCCCAACCAUCAATT against GPX2, the median seed-adjusted z-score was -0.21 (inactive).
In the case of GGGACUCAGUACUUCCAUATT against SLC39A8, the median seed-adjusted z-score is reported as 0.265 (inactive).
For GCAGAUCGAUUUCUCAACATT against ABCA1, the median seed-adjusted z-score was -1.27 (active).
For GGGAUAAGCAGAUAGAAGATT against MYST2, the median seed-adjusted z-score was -1.46 (active).
In the case of AGCAUGUGGUAGACGAGAATT against RGS19, the median seed-adjusted z-score is reported as 0.295 (inactive).
For CUUGUCAAGUACGACCUUATT against NINJ1, the median seed-adjusted z-score was -0.061 (inactive).
With UCCCGGGAAUUAAAACUUATT against EPHA6 the median seed-adjusted z-score was 0.0445 (inactive).
In the case of ACUUUGUCCGUGUGUCUUATT against SLC30A3, the median seed-adjusted z-score is reported as -1.26 (active).
With AGGGAGCAAAUGAACCUGATT against VIP the median seed-adjusted z-score was 1.52 (active).
In the case of GGGUUAAUGUUGAGGAAUUTT against NME7, the median seed-adjusted z-score is reported as -0.331 (inactive).
With GGAUCGGGUGUAUCAACAATT against SRP54 the median seed-adjusted z-score was 0.203 (inactive).

Reference: PubChem BioAssay AID1347426 (Functional Genomics Laboratory (NCATS/FGL), 2020)
